We go through 2 sequences from paper PMC7862700, “An all-to-all approach to the identification of sequence-specific readers for epigenetic DNA modifications on cytosine”.

What all share (assay): DAPPL (digital affinity profiling via proximity ligation, sequencing); 10 mM Tris-HCl pH 7.5, 50 mM NaCl, 1 mM DTT, 4% glycerol, room temperature, 30 min; GST-TFs on glutathione beads, 16-mer random dsDNA library, 0.1% formaldehyde crosslink after washing; high values mean tight binding
Common to all, as to conditions: protein: recombinant; tags: N-terminal GST; dsDNA, one strand shown

One assay addresses T1, ELK1 (Homo sapiens, UniProt P19419 1-428).
T1 sequence: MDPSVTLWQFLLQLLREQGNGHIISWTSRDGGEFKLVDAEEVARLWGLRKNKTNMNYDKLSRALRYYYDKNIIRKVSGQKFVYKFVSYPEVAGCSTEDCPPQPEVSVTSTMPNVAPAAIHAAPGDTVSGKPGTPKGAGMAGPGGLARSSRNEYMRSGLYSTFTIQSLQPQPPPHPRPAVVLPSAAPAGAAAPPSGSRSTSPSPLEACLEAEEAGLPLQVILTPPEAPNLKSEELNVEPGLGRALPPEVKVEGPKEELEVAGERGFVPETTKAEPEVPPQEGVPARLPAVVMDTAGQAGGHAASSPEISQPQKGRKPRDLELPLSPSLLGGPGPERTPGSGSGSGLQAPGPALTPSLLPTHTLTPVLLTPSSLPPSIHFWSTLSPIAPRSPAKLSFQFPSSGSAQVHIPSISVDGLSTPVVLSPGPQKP
Put shortly:
(§1)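 Sequencing on an Illumina NextSeq500 followed washing, crosslinking with 0.1% formaldehyde, proximity ligation (BsaI/T4 ligase, 1 h, 37 °C) and PCR amplification of pools that had been incubated for 30 min at room temperature with 200 nmole of a random double-stranded 16-mer DNA library in Tris/NaCl/DTT/glycerol buffer. Each pool held DNA-barcoded human transcription factors, expressed in yeast as GST fusions and captured on glutathione beads, plus a tag-only sample. Binding signal is a hexamer's read frequency for a factor divided by its frequency in the tag-only sample.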

The next assay deals with T2, GABPA (Homo sapiens, UniProt Q06546 1-454).
T2 sequence: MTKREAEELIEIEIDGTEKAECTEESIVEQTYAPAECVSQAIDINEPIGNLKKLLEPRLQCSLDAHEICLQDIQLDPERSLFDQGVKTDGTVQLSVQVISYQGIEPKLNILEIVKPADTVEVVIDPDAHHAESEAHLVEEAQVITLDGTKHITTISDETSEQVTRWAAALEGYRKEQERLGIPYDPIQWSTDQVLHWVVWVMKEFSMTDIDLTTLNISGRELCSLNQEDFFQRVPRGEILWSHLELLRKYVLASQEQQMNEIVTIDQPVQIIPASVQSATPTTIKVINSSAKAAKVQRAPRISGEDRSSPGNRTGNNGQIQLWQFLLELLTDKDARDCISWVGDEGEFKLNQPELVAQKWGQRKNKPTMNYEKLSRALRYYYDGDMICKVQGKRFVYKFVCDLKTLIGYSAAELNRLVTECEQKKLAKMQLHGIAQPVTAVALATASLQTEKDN
In outline:
as §1

For another assay, the target named is ELF1 (Homo sapiens, UniProt P32519 1-619). Put shortly:
as §1

For a further assay, the target named is T3, EHF (Homo sapiens, UniProt Q9NZC4 1-300).
T3 sequence: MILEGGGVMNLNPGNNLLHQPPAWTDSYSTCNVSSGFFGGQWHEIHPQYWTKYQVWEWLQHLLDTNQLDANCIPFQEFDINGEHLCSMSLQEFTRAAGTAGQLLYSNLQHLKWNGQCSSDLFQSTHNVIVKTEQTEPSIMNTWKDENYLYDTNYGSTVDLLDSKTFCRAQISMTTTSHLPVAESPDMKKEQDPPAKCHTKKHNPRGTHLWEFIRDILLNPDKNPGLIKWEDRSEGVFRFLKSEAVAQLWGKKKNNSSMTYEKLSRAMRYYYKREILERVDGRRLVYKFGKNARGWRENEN
Put shortly: as §1

The target in another assay is SPIB (Homo sapiens, UniProt Q01892 1-262). Put shortly:
as §1

Another assay addresses T4, SPIC (Homo sapiens, UniProt Q8N5J4 1-248).
T4 sequence: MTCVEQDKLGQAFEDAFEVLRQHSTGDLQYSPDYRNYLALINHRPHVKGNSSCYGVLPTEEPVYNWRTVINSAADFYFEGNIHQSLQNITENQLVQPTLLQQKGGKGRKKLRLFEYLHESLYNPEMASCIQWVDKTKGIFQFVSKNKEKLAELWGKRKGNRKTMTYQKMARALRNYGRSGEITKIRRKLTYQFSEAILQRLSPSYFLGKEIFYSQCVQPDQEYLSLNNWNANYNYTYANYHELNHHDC
In outline: as §1

The target in another assay is T5, ELK4 (Homo sapiens, UniProt P28324-2 1-405).
T5 sequence: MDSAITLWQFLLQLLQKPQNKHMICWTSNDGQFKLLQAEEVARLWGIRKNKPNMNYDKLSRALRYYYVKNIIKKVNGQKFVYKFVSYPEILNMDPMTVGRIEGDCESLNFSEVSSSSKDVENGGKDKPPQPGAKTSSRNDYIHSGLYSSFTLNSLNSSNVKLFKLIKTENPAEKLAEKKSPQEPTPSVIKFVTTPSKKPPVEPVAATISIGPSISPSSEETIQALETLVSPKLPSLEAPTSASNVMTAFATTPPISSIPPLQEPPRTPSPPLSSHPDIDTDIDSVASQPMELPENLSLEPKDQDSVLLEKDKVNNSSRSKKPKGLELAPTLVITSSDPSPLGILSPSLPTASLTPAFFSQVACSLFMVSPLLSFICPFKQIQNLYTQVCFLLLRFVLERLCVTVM
In outline: as §1

Another assay concerns the target ETV1 (Homo sapiens, UniProt P50549 1-477). Put shortly:
as §1

For another assay, the target named is T6, SPDEF (Homo sapiens, UniProt O95238 1-335).
T6 sequence: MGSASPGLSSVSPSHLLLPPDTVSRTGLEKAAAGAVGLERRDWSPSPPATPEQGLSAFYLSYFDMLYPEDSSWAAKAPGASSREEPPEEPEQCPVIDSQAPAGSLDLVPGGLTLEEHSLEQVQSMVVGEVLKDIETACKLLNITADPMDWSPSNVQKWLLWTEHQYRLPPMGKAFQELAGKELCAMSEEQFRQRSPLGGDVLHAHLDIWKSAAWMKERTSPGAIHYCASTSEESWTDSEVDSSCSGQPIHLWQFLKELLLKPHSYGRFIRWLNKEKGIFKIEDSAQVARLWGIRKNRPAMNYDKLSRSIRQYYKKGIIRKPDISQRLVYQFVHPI
Put shortly:
as §1

The next assay deals with T7, ETV3 (Homo sapiens, UniProt P41162-2 1-143).
T7 sequence: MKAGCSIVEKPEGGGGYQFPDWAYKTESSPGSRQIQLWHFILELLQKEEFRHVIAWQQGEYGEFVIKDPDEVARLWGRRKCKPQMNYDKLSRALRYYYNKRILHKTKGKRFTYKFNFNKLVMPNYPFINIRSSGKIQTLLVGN
In outline:
as §1

The next assay concerns the target ETV6 (Homo sapiens, UniProt P41212 1-452). Put shortly:
as §1

Another assay addresses ELF4 (Homo sapiens, UniProt Q99607 1-663). Put shortly: as §1
In a further assay the target is T8, ELF3 (Homo sapiens, UniProt P78545 1-371).
T8 sequence: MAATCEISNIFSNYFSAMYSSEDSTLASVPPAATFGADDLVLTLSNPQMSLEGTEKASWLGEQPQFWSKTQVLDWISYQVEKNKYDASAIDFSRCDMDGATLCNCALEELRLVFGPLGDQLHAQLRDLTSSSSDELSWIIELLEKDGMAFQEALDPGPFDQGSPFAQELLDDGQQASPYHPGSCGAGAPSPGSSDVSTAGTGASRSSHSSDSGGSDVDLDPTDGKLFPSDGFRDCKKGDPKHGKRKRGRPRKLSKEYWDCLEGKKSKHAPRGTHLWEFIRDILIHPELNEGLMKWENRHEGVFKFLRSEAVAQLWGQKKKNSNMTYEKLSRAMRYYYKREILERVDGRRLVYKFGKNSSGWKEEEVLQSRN
In outline:
as §1

For the next assay, the target named is T9, ERF (Homo sapiens, UniProt P50548 1-548).
T9 sequence: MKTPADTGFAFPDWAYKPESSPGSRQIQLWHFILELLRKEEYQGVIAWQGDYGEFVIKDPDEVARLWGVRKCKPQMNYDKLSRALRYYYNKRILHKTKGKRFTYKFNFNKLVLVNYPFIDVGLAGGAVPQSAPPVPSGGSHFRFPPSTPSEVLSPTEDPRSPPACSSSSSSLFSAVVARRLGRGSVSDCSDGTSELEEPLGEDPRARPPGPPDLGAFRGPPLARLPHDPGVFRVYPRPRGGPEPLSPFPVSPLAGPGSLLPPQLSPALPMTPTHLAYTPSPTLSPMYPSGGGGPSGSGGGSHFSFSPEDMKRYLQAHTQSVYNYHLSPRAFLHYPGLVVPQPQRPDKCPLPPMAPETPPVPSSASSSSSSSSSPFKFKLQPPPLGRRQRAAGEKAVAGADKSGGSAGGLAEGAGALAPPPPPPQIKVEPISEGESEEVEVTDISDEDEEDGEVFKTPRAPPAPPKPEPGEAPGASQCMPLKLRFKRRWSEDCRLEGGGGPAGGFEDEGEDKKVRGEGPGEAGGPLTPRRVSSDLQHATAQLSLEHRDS
In outline:
as §1

The target of the next assay is T10, ETV3L (Homo sapiens, UniProt Q6ZN32 1-361).
T10 sequence: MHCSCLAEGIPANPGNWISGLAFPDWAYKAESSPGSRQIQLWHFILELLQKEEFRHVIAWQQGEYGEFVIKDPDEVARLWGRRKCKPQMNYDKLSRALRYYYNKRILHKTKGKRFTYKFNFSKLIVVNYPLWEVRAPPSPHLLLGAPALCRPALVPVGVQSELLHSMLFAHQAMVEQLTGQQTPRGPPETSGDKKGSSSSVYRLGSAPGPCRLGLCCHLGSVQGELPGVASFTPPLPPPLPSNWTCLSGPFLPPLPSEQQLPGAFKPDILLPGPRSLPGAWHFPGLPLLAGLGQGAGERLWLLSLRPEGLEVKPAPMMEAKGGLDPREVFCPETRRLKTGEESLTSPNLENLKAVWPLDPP
Put shortly:
as §1

Another assay addresses T11, ETS2 (Homo sapiens, UniProt P15036 1-469).
T11 sequence: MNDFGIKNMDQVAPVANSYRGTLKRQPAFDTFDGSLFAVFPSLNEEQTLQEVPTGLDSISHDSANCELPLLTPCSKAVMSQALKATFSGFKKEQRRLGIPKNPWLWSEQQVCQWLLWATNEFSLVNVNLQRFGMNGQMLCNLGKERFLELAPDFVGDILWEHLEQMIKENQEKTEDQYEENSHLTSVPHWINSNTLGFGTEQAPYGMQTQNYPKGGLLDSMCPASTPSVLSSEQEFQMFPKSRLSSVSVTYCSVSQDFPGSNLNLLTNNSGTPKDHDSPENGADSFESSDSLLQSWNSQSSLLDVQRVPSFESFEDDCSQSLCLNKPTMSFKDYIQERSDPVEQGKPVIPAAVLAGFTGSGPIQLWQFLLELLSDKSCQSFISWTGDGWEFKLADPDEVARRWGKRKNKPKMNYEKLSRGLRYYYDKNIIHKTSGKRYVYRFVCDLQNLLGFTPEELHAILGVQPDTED
In outline:
as §1

For a further assay, the target named is T12, ETV7 (Homo sapiens, UniProt Q9Y603 1-341).
T12 sequence: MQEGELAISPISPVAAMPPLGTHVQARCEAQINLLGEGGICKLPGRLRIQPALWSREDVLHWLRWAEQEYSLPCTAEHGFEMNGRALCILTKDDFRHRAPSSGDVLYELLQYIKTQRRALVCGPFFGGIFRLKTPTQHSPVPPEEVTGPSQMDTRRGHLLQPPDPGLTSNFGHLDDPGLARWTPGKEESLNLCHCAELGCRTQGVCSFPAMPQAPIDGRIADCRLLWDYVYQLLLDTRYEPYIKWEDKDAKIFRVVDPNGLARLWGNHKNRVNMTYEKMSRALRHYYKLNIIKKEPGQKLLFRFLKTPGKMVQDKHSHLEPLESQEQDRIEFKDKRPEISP
Put shortly:
as §1

Chain of ELF1 (P32519 whole entry): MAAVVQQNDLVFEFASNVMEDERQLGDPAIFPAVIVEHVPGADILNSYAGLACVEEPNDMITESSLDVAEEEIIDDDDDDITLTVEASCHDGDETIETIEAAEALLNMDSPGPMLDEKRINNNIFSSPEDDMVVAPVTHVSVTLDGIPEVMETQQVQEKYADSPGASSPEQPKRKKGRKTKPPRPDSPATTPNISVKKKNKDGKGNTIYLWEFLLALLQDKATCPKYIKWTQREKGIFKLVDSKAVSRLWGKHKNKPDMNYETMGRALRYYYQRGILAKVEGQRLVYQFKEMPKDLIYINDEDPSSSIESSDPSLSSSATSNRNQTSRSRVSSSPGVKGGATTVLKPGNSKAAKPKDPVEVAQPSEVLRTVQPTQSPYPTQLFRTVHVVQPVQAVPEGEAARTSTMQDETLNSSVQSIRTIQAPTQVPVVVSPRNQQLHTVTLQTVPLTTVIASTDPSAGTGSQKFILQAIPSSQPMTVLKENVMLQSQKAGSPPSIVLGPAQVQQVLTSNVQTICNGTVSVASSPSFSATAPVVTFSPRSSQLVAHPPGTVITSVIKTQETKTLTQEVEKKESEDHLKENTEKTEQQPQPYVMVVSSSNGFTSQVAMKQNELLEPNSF
Chain of ETV6 (P41212 whole entry): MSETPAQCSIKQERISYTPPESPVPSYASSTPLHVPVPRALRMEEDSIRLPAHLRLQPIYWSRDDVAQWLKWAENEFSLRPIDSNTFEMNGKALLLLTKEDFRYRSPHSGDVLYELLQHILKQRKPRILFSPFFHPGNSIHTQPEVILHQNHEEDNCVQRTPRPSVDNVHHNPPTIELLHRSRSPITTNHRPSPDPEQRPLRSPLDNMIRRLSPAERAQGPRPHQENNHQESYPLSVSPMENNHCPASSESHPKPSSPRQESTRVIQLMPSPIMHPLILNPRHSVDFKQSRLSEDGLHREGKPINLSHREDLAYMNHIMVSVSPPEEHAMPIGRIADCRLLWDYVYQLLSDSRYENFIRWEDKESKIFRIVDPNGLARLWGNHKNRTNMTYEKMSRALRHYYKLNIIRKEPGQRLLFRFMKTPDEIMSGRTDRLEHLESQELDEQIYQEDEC
Chain of ETV1 (P50549 whole entry): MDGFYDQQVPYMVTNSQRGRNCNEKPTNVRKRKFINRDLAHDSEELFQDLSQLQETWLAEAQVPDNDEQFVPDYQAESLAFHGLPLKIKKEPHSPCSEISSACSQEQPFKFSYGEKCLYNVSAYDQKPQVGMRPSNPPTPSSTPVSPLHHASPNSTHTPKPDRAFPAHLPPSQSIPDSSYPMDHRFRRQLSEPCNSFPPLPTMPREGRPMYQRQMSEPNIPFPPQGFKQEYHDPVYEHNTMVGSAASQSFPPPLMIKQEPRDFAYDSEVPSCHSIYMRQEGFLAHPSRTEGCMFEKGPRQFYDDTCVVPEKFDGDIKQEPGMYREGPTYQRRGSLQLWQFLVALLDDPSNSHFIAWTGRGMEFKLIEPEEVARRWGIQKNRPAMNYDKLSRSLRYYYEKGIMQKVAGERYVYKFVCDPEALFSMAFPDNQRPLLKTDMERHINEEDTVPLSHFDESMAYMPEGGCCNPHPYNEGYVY
Chain of SPIB (Q01892 whole entry): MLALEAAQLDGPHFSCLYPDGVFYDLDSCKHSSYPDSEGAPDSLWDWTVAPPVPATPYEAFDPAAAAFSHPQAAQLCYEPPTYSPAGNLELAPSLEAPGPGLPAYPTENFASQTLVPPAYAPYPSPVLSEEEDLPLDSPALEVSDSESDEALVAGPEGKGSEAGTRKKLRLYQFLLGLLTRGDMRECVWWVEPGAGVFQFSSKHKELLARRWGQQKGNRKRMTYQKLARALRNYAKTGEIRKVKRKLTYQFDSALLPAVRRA
Chain of ELF4 (Q99607 whole entry): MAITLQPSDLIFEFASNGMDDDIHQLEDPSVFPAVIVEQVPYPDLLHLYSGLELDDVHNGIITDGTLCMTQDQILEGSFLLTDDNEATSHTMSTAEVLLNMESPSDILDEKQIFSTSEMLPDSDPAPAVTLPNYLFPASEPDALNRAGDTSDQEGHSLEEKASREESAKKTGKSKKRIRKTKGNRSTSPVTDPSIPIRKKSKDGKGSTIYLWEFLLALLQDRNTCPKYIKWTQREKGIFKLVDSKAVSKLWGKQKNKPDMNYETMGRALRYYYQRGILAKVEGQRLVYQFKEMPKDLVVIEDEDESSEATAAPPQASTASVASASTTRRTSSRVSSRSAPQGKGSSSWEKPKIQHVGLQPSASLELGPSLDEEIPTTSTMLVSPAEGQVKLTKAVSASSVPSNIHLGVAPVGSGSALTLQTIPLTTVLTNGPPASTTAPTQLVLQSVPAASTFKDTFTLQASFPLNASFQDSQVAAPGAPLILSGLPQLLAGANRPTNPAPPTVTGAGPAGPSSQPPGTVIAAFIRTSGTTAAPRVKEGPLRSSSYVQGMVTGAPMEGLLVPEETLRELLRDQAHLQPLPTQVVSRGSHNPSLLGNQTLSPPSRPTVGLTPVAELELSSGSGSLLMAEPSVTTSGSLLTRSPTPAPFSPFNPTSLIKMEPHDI

On to TGAATC, for which the binding signal with ELK1 was 1.01 fold enrichment (6-mer frequency, TF over GST control); with GABPA, 1.05 fold enrichment (6-mer frequency, TF over GST control); in the assay with ELF1 it was 1 fold enrichment (6-mer frequency, TF over GST control); with EHF it was 1.04 fold enrichment (6-mer frequency, TF over GST control); with SPIB it was 1.04 fold enrichment (6-mer frequency, TF over GST control); with SPIC it was 1.01 fold enrichment (6-mer frequency, TF over GST control). Further, the binding signal with ELK4 is 1.03 fold enrichment (6-mer frequency, TF over GST control); with ETV1, 1.01 fold enrichment (6-mer frequency, TF over GST control); with SPDEF, 1.11 fold enrichment (6-mer frequency, TF over GST control); with ETV3, 1.01 fold enrichment (6-mer frequency, TF over GST control); in the assay with ETV6 it was 1.01 fold enrichment (6-mer frequency, TF over GST control).

As for ACCTAG, the binding signal is 1.14 fold enrichment (6-mer frequency, TF over GST control) with GABPA; 1.06 fold enrichment (6-mer frequency, TF over GST control) with ELF1; 1.04 fold enrichment (6-mer frequency, TF over GST control) in the assay with EHF; 1.01 fold enrichment (6-mer frequency, TF over GST control) in the assay with SPIC; 1.06 fold enrichment (6-mer frequency, TF over GST control) in the assay with ELF4; 1.08 fold enrichment (6-mer frequency, TF over GST control) in the assay with ELK4. For the same sequence, the binding signal was 1.02 fold enrichment (6-mer frequency, TF over GST control) with ELF3; 1.06 fold enrichment (6-mer frequency, TF over GST control) with ERF; 1.05 fold enrichment (6-mer frequency, TF over GST control) with ETV3L; 1.06 fold enrichment (6-mer frequency, TF over GST control) with ETS2; 1.11 fold enrichment (6-mer frequency, TF over GST control) in the assay with ETV7; 1.02 fold enrichment (6-mer frequency, TF over GST control) with ETV6.
